Laboratory results published in PubChem BioAssay (NCI).
Compounds without any hit were thinned out: in the full panel of roughly 83,000, 20% have a hit.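 A percent growth of 40 corresponds to 60% growth inhibition; 0 means no net growth; -100 means all cells died. Active threshold: below 10.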 Unmarked numbers belong to inactive results. Active and inactive are the calls of the source.

Experiments:
Experiment in all cases: NCI-60 one-dose screen, 48 h (100 = growth as untreated, 0 = no growth, -100 = all killed)
Details in all cases: 10 µM unless noted
NCI-H23 lung = system: NCI-H23 lung
NCI-H226 lung = system: NCI-H226 lung
NCI-H322M lung = system: NCI-H322M lung
HOP-62 NSCLC = system: HOP-62 NSCLC
NCI-H460 lung = system: NCI-H460 lung
HOP-92 NSCLC = system: HOP-92 NSCLC
NCI-H522 lung = system: NCI-H522 lung
A549/ATCC NSCLC = system: A549/ATCC NSCLC
786-0 renal = system: 786-0 renal
COLO 205 colon = system: COLO 205 colon

How did the growth (NCI-H23 lung) turn out when `CCOC(=O)Nc1ccc2nc(-c3cscn3)[nH]c2c1` was run?
Its growth is 71.6%.

What about the growth (NCI-H226 lung) of the same compound?
Its growth is 63.5%.

What about the growth (NCI-H322M lung) of the same compound?
The growth was 63.1%.

What about the growth (HOP-62 NSCLC) of the same compound?
The growth was 54.1%.

What about the growth (NCI-H460 lung) of the same compound?
The growth was 21.7%.

What about the growth (HOP-92 NSCLC) of the same compound?
Its growth is 114%.

And the growth (NCI-H522 lung)?
Its growth is 43.7%.

And the growth (A549/ATCC NSCLC)?
The growth was 45%.

What about the growth (786-0 renal) of the same compound?
The growth was 67.7%.

And the growth (COLO 205 colon)?
The growth was 29%.

With `O=C(Nc1ccc(Br)cc1)Nc1ccccc1Cl` as the compound, how does the growth (NCI-H23 lung) read?
Its growth is 63.2%.

What about the growth (NCI-H226 lung) of the same compound?
The growth was 80%.

What about the growth (NCI-H322M lung) of the same compound?
The growth was 119%.

And the growth (HOP-62 NSCLC)?
Its growth is 92.7%.

What about the growth (NCI-H460 lung) of the same compound?
The growth was 93.3%.

And the growth (HOP-92 NSCLC)?
Its growth is 90.5%.

What about the growth (NCI-H522 lung) of the same compound?
The growth was 56.8%.

What about the growth (A549/ATCC NSCLC) of the same compound?
Its growth is 82.5%.

And the growth (786-0 renal)?
Its growth is 83.4%.

What about the growth (COLO 205 colon) of the same compound?
The growth was 106%.

For `CC(=O)OC1Oc2ccccc2-c2oc3nc(=N)n(C)c-3cc21` (stereo not given), which growth (NCI-H23 lung) is on record?
Its growth is 103%.

What about the growth (NCI-H226 lung) of the same compound?
Its growth is 117%.

And the growth (NCI-H322M lung)?
Its growth is 123%.

What about the growth (HOP-62 NSCLC) of the same compound?
Its growth is 91.9%.

What about the growth (NCI-H460 lung) of the same compound?
Its growth is 112%.

What about the growth (HOP-92 NSCLC) of the same compound?
The growth was 99.1%.

And the growth (NCI-H522 lung)?
The growth was 98.1%.

And the growth (A549/ATCC NSCLC)?
Its growth is 119%.

What about the growth (786-0 renal) of the same compound?
The growth was 103%.

What about the growth (COLO 205 colon) of the same compound?
The growth was 119%.

With `O=C(CSc1ccc(Cl)cc1)Nc1ccc(-c2nc3ccccc3s2)c(Cl)c1` as the compound, how does the growth (NCI-H23 lung) read?
Its growth is 20.9%.

What about the growth (NCI-H226 lung) of the same compound?
The growth was 77.4%.

And the growth (NCI-H322M lung)?
The growth was 87.7%.

And the growth (HOP-62 NSCLC)?
Its growth is 75.3%.

What about the growth (NCI-H460 lung) of the same compound?
Its growth is 41.5%.

What about the growth (HOP-92 NSCLC) of the same compound?
The growth was 6.61% (active).

What about the growth (NCI-H522 lung) of the same compound?
Its growth is 28.2%.

And the growth (A549/ATCC NSCLC)?
The growth was 48.8%.

And the growth (786-0 renal)?
The growth was 48.9%.

What about the growth (COLO 205 colon) of the same compound?
Its growth is 76.2%.

With `Cc1ccc(C2CC(c3cccs3)=NN2c2ccc(S(N)(=O)=O)cc2)s1` (stereo not given) as the compound, how does the growth (NCI-H23 lung) read?
The growth was 107%.

What about the growth (NCI-H226 lung) of the same compound?
Its growth is 89.8%.

And the growth (NCI-H322M lung)?
Its growth is 98%.

What about the growth (HOP-62 NSCLC) of the same compound?
The growth was 95.6%.

What about the growth (NCI-H460 lung) of the same compound?
The growth was 88.8%.

What about the growth (HOP-92 NSCLC) of the same compound?
Its growth is 75.2%.

And the growth (NCI-H522 lung)?
Its growth is 63.2%.

What about the growth (A549/ATCC NSCLC) of the same compound?
Its growth is 71.2%.

What about the growth (786-0 renal) of the same compound?
Its growth is 98.5%.

What about the growth (COLO 205 colon) of the same compound?
The growth was -75.1% (active).

How did the growth (NCI-H23 lung) turn out when `COc1ccc2c(c1)N(CCO)C1=C(C(=O)OC1)C2c1cccc(Br)c1` (stereo not given) was run?
The growth was 29.2%.

And the growth (NCI-H226 lung)?
Its growth is -5.22% (active).

What about the growth (NCI-H322M lung) of the same compound?
Its growth is 29%.

What about the growth (HOP-62 NSCLC) of the same compound?
Its growth is 29.4%.

And the growth (NCI-H460 lung)?
Its growth is 2.07% (active).

And the growth (HOP-92 NSCLC)?
The growth was 42.7%.

And the growth (NCI-H522 lung)?
Its growth is -19.2% (active).

And the growth (A549/ATCC NSCLC)?
The growth was 16.4%.

What about the growth (786-0 renal) of the same compound?
Its growth is 21.4%.

What about the growth (COLO 205 colon) of the same compound?
The growth was -47.2% (active).

Which growth (NCI-H23 lung) does the source give for `N#Cc1c(NN)n(C2OC(CO)C(O)C2O)c2ncnc(N)c12` (stereo not given) here?
The growth was 2.93% (active).

And the growth (NCI-H226 lung)?
The growth was 25.7%.

And the growth (NCI-H322M lung)?
Its growth is -19.8% (active).

What about the growth (HOP-62 NSCLC) of the same compound?
Its growth is -0.156% (active).

And the growth (NCI-H460 lung)?
Its growth is -13.4% (active).

What about the growth (HOP-92 NSCLC) of the same compound?
Its growth is -18.9% (active).

What about the growth (NCI-H522 lung) of the same compound?
Its growth is -57% (active).

And the growth (A549/ATCC NSCLC)?
The growth was 6.43% (active).

What about the growth (786-0 renal) of the same compound?
Its growth is 26.1%.

And the growth (COLO 205 colon)?
The growth was -32.7% (active).

Which growth (NCI-H23 lung) does the source give for `COCCOCCOCc1n(Cc2ccc3ccccc3n2)c2ccccc2[n+]1Cc1ccc2ccccc2c1` here?
The growth was 1.03% (active).

And the growth (NCI-H226 lung)?
Its growth is 28.1%.

What about the growth (NCI-H322M lung) of the same compound?
The growth was 26.8%.

What about the growth (HOP-62 NSCLC) of the same compound?
Its growth is 11.7%.

And the growth (NCI-H460 lung)?
Its growth is 7.94% (active).

What about the growth (HOP-92 NSCLC) of the same compound?
The growth was -18.2% (active).

What about the growth (NCI-H522 lung) of the same compound?
The growth was 0.793% (active).

And the growth (A549/ATCC NSCLC)?
Its growth is 22.5%.

And the growth (786-0 renal)?
The growth was 21.2%.

What about the growth (COLO 205 colon) of the same compound?
The growth was -73.3% (active).

What does the source list for `Cc1ccc(-c2cnc3sc4ccc(Cl)cc4n23)cc1`?
growth (NCI-H23 lung): 89.7%; growth (NCI-H226 lung): 74.6%; growth (NCI-H322M lung): 93.4%; growth (HOP-62 NSCLC): 80.3%; growth (NCI-H460 lung): 104%; growth (HOP-92 NSCLC): 85.6%; growth (NCI-H522 lung): 78.1%; growth (A549/ATCC NSCLC): 112%; growth (786-0 renal): 109%; growth (COLO 205 colon): 96.8%

How did the growth (NCI-H23 lung) turn out when `Cc1ccc(NC(=O)c2[nH]c(SCCN(C)C)nc2-c2ccc(F)cc2)cc1C#Cc1cnc2cccnn12` was run?
The growth was 66.7%.

And the growth (NCI-H226 lung)?
The growth was 55.9%.

And the growth (NCI-H322M lung)?
The growth was 48.1%.

And the growth (HOP-62 NSCLC)?
Its growth is -8.9% (active).

And the growth (NCI-H460 lung)?
Its growth is -69.4% (active).

What about the growth (HOP-92 NSCLC) of the same compound?
Its growth is 80.4%.

And the growth (NCI-H522 lung)?
The growth was 1.49% (active).

What about the growth (A549/ATCC NSCLC) of the same compound?
The growth was 5.21% (active).

And the growth (786-0 renal)?
The growth was -67.1% (active).

What about the growth (COLO 205 colon) of the same compound?
The growth was 81.1%.

With `Clc1ccccc1Nc1nnc(-c2ccncc2)s1` as the compound, how does the growth (NCI-H23 lung) read?
Its growth is 102%.

And the growth (NCI-H226 lung)?
The growth was 101%.

What about the growth (NCI-H322M lung) of the same compound?
The growth was 93.7%.

And the growth (HOP-62 NSCLC)?
Its growth is 118%.

And the growth (NCI-H460 lung)?
Its growth is 99.7%.

And the growth (HOP-92 NSCLC)?
The growth was 93.9%.

What about the growth (NCI-H522 lung) of the same compound?
Its growth is 98.6%.

And the growth (A549/ATCC NSCLC)?
Its growth is 95%.

And the growth (786-0 renal)?
The growth was 80.2%.

What about the growth (COLO 205 colon) of the same compound?
The growth was 114%.
